Compound activity: PubChem, The Scripps Research Institute Molecular Screening Center
DAX1 inh-1: DAX1 (NR0B1) inhibitors, primary screen, cell-based, HEK293, Gal4-DAX1, luciferase luminescence | Nuclear receptor subfamily 0 group B member 1 (Homo sapiens), P51843 | inhibition, % at 6.75 µM | HEK293 Gal4-DAX1 luciferase reporter | AID 504766, 2011 | actives 0.99% (n = 340,000);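 active = inhibition above the mean over all tested compounds plus 3 SD, cut at about 4.2% in these data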;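 also: inhibition shows as a rise in luminescence from relieved DAX1 repression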
Target sequence (P51843 207-470 limits assumed): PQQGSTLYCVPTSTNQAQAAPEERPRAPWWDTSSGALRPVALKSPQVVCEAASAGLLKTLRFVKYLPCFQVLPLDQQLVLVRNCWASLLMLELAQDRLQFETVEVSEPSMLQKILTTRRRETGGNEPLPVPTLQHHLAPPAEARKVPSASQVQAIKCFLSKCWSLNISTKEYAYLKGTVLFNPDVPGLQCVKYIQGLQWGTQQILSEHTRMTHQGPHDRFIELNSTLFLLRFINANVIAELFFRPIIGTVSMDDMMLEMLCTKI
ssDAF12 agonist: S. stercoralis DAF-12 nuclear receptor activators, primary screen, cell-based, luminescence, HEK293, GRIP1 co-expression, lit1-tk-luc | actives 1% (n = 370,000) | activation, % at 6.8 µM | HEK293 ssDAF-12/GRIP1 lit1-tk-luc reporter; % of 3 µM dafachronic acid response | Nuclear hormone receptor DAF-12 (Strongyloides stercoralis);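 active = activation above the mean over all tested compounds plus 3 SD, cut at about 0.9% in these data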
hgDAF-12 ag: H. glycines DAF-12 receptor agonists, primary screen, cell-based, luminescence, HEK293, GAL4 fusion, UAS-luciferase; Nuclear hormone receptor DAF-12 (Heterodera glycines), GAL4 fusion; HEK293 GAL4-hgDAF12 UAS-luciferase reporter, agonist luminescence; normalized to butyrate control; activation, % at 6.8 µM; actives 1.8% (n = 370,000); AID 687014, 2013;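 active = activation above a cutoff set at the mean of all screened compounds plus 3 SD, cut at about 10% in these data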
DAX1 inh-2: DAX1 (NR0B1) inhibitors on StAR promoter, primary screen, cell-based, luminescence, SF-1 (NR5A1), full-length DAX-1; HEK293T StAR-luciferase reporter, SF-1/DAX-1 repression relief; inhibition, % at 6.8 µM; actives 1.1% (n = 370,000); AID 652010, 2013;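 active = inhibition above the mean over all tested compounds plus 3 SD, cut at about 3.6% in these data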;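 also: higher inhibition means more luminescence from relief of DAX-1 repression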
hcDAF-12 act: H. contortus DAF-12 nuclear receptor activators, primary screen, cell-based, luminescence, HEK293, lit1-tk-luc reporter | HEK293 hcDAF-12 lit1-tk-luc reporter; 0% DMSO, 100% Δ7-dafachronic acid | actives 1.4% (n = 370,000) | activation, % at 6.8 µM | AID 652067, 2013;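 active = activation above the mean of all tested compounds plus 3 SD, cut at about 5.5% in these data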
DAX1 conf: DAX1 (NR0B1) inhibitors relieving SF-1 repression, confirmation, cell-based, luminescence, HEK293T, full-length DAX-1, SF-1 activated StAR promoter | shares compounds with DAX1 inh-2 | HEK293T StAR-promoter luciferase reporter, SF-1/DAX-1 repression | inhibition, % at 6.8 µM | actives 87% (n = 2,400) | AID 652134, 2013;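 active = inhibition above the average of every tested compound plus 3 SD, cut at about 3.8% in these data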
SF1 AF2mut Luc: StAR reporter signal changes without DAX1, counter-screen for DAX1 inhibitor project, cell-based, luminescence, AF-2 mutant SF-1, transactivation; shares compounds with DAX1 inh-2; HEK293 StAR-luciferase, SF-1 AF2 mutant; inhibition, % at 6.8 µM; actives 78% (n = 2,400);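 active = inhibition above the mean of all tested compounds plus 3 SD, cut at about 3% in these data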
Numbers stand for hits. Only some compounds are listed: those with a hit (about 4.1% of all), similar ones and a draw of the others.

`c1ccc(Cn2ccc3ccc(-c4ccc5ccn(Cc6ccc(-c7ccccc7)cc6)c5c4)cc32)cc1` gave ssDAF12 agonist inactive, hgDAF-12 ag inactive, DAX1 inh-2 inactive and hcDAF-12 act inactive.
Screening Cc1ccnc(SCc2cc(=O)c(OC(=O)c3ccc(C)c([N+](=O)[O-])c3)co2)n1 returned ssDAF12 agonist inactive, hgDAF-12 ag inactive and hcDAF-12 act inactive.
Screening O=C(Nc1ccc2nc3n(c(=O)c2c1)CCCC3)c1ccccc1F returned DAX1 inh-1 inactive, ssDAF12 agonist inactive, hgDAF-12 ag inactive, DAX1 inh-2 inactive and hcDAF-12 act inactive.
Screening CN=CC1=C(O)c2ccccc2C1=O returned DAX1 inh-1 inactive, ssDAF12 agonist inactive, hgDAF-12 ag inactive, DAX1 inh-2 inactive and hcDAF-12 act inactive.
COC(=O)[C@]12C[C@H](CC(=O)N3CCCC3)C(=O)N(Cc3cccc4ccccc34)C1=C[C@H](C1CCCC1)O[C@@H]2C was read as ssDAF12 agonist inactive, hgDAF-12 ag inactive, DAX1 inh-2 inactive and hcDAF-12 act inactive.
Screening CCOc1ccc(N(CC(=O)Nc2c(C)n(C)n(-c3ccccc3)c2=O)S(=O)(=O)c2cccc3cccnc23)cc1 returned ssDAF12 agonist inactive, hgDAF-12 ag inactive, DAX1 inh-2 inactive and hcDAF-12 act inactive.
Screening Cc1ccc(NC(=O)c2cncc(Br)c2)nc1 returned DAX1 inh-1 inactive, ssDAF12 agonist inactive, hgDAF-12 ag inactive, DAX1 inh-2 4.5, hcDAF-12 act inactive, DAX1 conf 5.8 and SF1 AF2mut Luc 6.3.
Screening O=C(NC1CCCCC1)c1cccs1 returned DAX1 inh-1 inactive, ssDAF12 agonist inactive, hgDAF-12 ag inactive, DAX1 inh-2 inactive and hcDAF-12 act inactive.
Screening Cc1ccc(CC(=O)O/N=C(\N)c2ccccn2)cc1 returned DAX1 inh-1 inactive, ssDAF12 agonist inactive, hgDAF-12 ag 11, DAX1 inh-2 5.0, hcDAF-12 act inactive, DAX1 conf 4.0 and SF1 AF2mut Luc 3.2.
For Cc1ccn2c(Cc3ccccc3)c(-c3ccccc3)nc2c1 the results were DAX1 inh-1 inactive, ssDAF12 agonist inactive, hgDAF-12 ag 11, DAX1 inh-2 5.5, hcDAF-12 act inactive, DAX1 conf inactive and SF1 AF2mut Luc inactive.
For O=C(CSc1nnc(NC(=O)c2ccccc2F)s1)NCc1ccco1 the results were DAX1 inh-1 inactive, ssDAF12 agonist inactive, hgDAF-12 ag inactive, DAX1 inh-2 6.3, hcDAF-12 act inactive, DAX1 conf 5.9 and SF1 AF2mut Luc 6.4.
Cc1ccc(Cc2c(-c3ccc(Cl)cc3)nc3cc(C)ccn23)cc1 was read as DAX1 inh-1 inactive, ssDAF12 agonist inactive, hgDAF-12 ag inactive, DAX1 inh-2 7.2, hcDAF-12 act inactive, DAX1 conf inactive and SF1 AF2mut Luc inactive.
CCCCc1ccc(NC(=O)c2cnccn2)cc1 was read as DAX1 inh-1 inactive, ssDAF12 agonist inactive, hgDAF-12 ag 12, DAX1 inh-2 8.9, hcDAF-12 act inactive, DAX1 conf 11 and SF1 AF2mut Luc 7.5.
O=C(Nc1cccc(F)c1)Nc1ccc2c(c1)OCO2 was read as DAX1 inh-1 inactive, ssDAF12 agonist inactive, hgDAF-12 ag inactive, DAX1 inh-2 7.0, hcDAF-12 act inactive, DAX1 conf 9.2 and SF1 AF2mut Luc 5.3.
Screening CC(=O)Nc1ccc(-c2cc(-c3ccccc3)nc(-c3ccccc3)n2)cc1 returned DAX1 inh-1 inactive, ssDAF12 agonist inactive, hgDAF-12 ag inactive, DAX1 inh-2 inactive and hcDAF-12 act inactive.
CC[C@@H](C)[C@H](C(CC(=O)N1CCCC1[C@@H](OC)[C@H](C)C(=O)N[C@H](Cc1ccccc1)c1nccs1)OC)N(C)C(=O)[C@H](NC(=O)[C@@H](C(C)C)N(C)C)C(C)C (stereo partly specified) was read as DAX1 inh-1 inactive, ssDAF12 agonist inactive, hgDAF-12 ag inactive, DAX1 inh-2 7.7, hcDAF-12 act inactive, DAX1 conf 29.8 and SF1 AF2mut Luc inactive.
Screening COC(=O)[C@]12C[C@H](CC(=O)NCc3ccc(OC)c(OC)c3)C(=O)N(Cc3ccc(Cl)cc3Cl)C1=C[C@H](C(C)C)O[C@@H]2C1CC1 returned ssDAF12 agonist inactive, hgDAF-12 ag inactive, DAX1 inh-2 inactive and hcDAF-12 act inactive.
Screening COc1cc(N/C(=C\C(=O)c2ccccc2)c2ccccc2)ccc1Cl returned ssDAF12 agonist inactive, hgDAF-12 ag inactive, DAX1 inh-2 inactive and hcDAF-12 act inactive.
CC(=O)Nc1ccc(C(=O)NCC2(N3CCCCC3)CCCCC2)cc1 was read as DAX1 inh-1 inactive, ssDAF12 agonist inactive, hgDAF-12 ag inactive, DAX1 inh-2 4.6, hcDAF-12 act inactive, DAX1 conf 5.3 and SF1 AF2mut Luc 3.0.
For Clc1ccc(-c2nnc(SCc3ccon3)o2)c(Cl)c1 the results were DAX1 inh-1 inactive, ssDAF12 agonist inactive, hgDAF-12 ag 16, DAX1 inh-2 7.2, hcDAF-12 act 6.2, DAX1 conf 11 and SF1 AF2mut Luc 5.4.
Screening O=C(Nc1ccc([N+](=O)[O-])cc1Cl)c1cc(Cl)ccc1O returned DAX1 inh-1 inactive, ssDAF12 agonist inactive, hgDAF-12 ag 12, DAX1 inh-2 6.7, hcDAF-12 act inactive, DAX1 conf inactive and SF1 AF2mut Luc inactive.
`O=C(N/N=C/C=C/c1ccccc1)c1ccncc1` gave DAX1 inh-1 inactive, ssDAF12 agonist inactive, hgDAF-12 ag inactive, DAX1 inh-2 inactive and hcDAF-12 act inactive.
Nc1cc2[nH]c(=O)c3ccccc3c2cc1[N+](=O)[O-] was read as DAX1 inh-1 inactive, ssDAF12 agonist inactive, hgDAF-12 ag inactive, DAX1 inh-2 5.4, hcDAF-12 act inactive, DAX1 conf inactive and SF1 AF2mut Luc inactive.
Screening CSc1cccc(NC(=O)Cn2cccc2)c1 returned DAX1 inh-1 inactive, ssDAF12 agonist inactive, hgDAF-12 ag inactive, DAX1 inh-2 inactive and hcDAF-12 act inactive.
COc1ccc(Cc2c(-c3ccc(C)cc3)nc3ccc(Cl)cn23)c(C)c1 was read as ssDAF12 agonist inactive, hgDAF-12 ag 13.0, DAX1 inh-2 5.7, hcDAF-12 act inactive, DAX1 conf 6.5 and SF1 AF2mut Luc 4.9.
